From PubChem BioAssay (Tox21)
Results filed as inconclusive are left out. Entries that show only a call come without a potency. More than one record can exist for a structure, and the calls need not agree. Active and inactive are the calls of the source. Unless noted, calls follow the shape of the dose curve; as a rule, active = well fitted curve in the direction sought with a large enough effect in the repeat runs; inconclusive = weak or mixed curves; inactive = no such curve, though single readings can be large; an effect the other way counts as inactive or inconclusive.

Tests used:
[1] = qHTS assay to identify small molecule antagonists of the glucocorticoid receptor (GR) signaling pathway - cell viability counter screen (AID 720693); also: nearly all actives have a fitted effect of over 55% in size
[2] = qHTS assay for identifying genotoxic compounds that show differential cytotoxicity against isogenic chicken DT40 cell lines with known DNA damage response pathways - wild type cell line (AID 743012); also: nearly all actives have a fitted effect of over 60% in size
Method in brief: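 CellTiter-Glo luminescence readout of viability in wild type DT40 cells after 40 h compound exposure at 37 C/5% CO2; 300 cells/well; reagent incubated 30 min at room temperature before reading.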

[3] = qHTS assay for identifying genotoxic compounds that show differential cytotoxicity against isogenic chicken DT40 cell lines with known DNA damage response pathways - Rev3 mutant cell line (AID 743014); also: nearly all actives have a fitted effect of over 55% in size
[4] = qHTS assay for identifying genotoxic compounds that show differential cytotoxicity against isogenic chicken DT40 cell lines with known DNA damage response pathways - Rad54/Ku70 mutant cell line (AID 743015); also: nearly all actives have a fitted effect of over 60% in size
[5] = qHTS assay to identify small molecule antagonists of the androgen receptor (AR) signaling pathway - cell viability counter screen (AID 743033; also: nearly all actives have a fitted effect of over 45% in size)
[6] = qHTS assay to identify small molecule antagonists of the thyroid receptor (TR) signaling pathway (AID 743065); also: series mostly up to about 70 µM; nearly all actives have a fitted effect of over 55% in size
Method in brief: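 GH3.TRE-Luc rat pituitary cells (two TREs driving luciferase) were dosed with compound, then stimulated with 1 nM T3 (final) for 23.5 h at 37 C. ONE-Glo luminescence was the read-out, with CellTiter-Fluor fluorescence as the cytotoxicity counter-screen.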

[7] = system: thyroid hormone receptor (rat, GH3 cells); test: qHTS assay to identify small molecule agonists of the thyroid receptor (TR) signaling pathway (AID 743066; calls by dose curve)
[8] = target: Estrogen receptor (Homo sapiens) (UniProt P03372); test: qHTS assay to identify small molecule antagonists of the estrogen receptor alpha (ER-alpha) signaling pathway (AID 743069; active = well fitted curve in the direction sought with a large enough effect in the signal ratio in the repeat runs, not every such curve was filed as active; the % refers to the signal ratio)
Chain of Estrogen receptor (Homo sapiens) (P03372 whole entry, looked up): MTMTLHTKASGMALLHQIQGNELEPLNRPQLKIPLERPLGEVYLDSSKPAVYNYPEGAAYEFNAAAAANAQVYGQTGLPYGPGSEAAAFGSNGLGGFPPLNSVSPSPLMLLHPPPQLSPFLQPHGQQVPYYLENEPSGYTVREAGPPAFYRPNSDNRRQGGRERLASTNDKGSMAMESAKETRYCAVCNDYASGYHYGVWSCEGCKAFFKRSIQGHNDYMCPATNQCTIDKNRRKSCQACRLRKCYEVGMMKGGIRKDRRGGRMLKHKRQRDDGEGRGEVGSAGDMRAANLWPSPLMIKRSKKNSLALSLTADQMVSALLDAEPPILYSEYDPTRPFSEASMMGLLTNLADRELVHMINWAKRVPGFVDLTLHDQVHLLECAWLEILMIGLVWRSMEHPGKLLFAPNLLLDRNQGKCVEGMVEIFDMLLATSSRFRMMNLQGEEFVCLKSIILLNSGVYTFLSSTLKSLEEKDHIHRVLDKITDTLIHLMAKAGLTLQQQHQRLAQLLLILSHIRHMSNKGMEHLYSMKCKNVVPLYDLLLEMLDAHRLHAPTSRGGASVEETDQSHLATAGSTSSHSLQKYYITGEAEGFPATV
Method in brief: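 Beta-lactamase FRET fluorescence is read after 2 hr at room temperature with LiveBLAzer B/G substrate. Before that, ER-alpha-bla HEK293 cells sit 4 hr after plating, then receive compound plus 17beta-estradiol and incubate 18 hr at 37C.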

[9] = qHTS assay to identify small molecule antagonists of the estrogen receptor alpha (ER-alpha) signaling pathway - cell viability counter screen (AID 743074; calls by dose curve;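 also: HEK293 cells carrying ER-alpha-UAS-bla reporter stimulated with 17beta-estradiol; nearly all actives have a fitted effect of over 45% in size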)
[10] = target: Estrogen receptor (Homo sapiens) (UniProt P03372); test: qHTS assay to identify small molecule agonists of the estrogen receptor alpha (ER-alpha) signaling pathway (AID 743075; calls by dose curve;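 also: HEK293 GripTite cells with ER-alpha and UAS-driven beta-lactamase reporter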)
[11] = target: Estrogen receptor (Homo sapiens) (UniProt P03372); test: qHTS assay to identify small molecule agonists of the estrogen receptor alpha (ER-alpha) signaling pathway using the BG1 cell line (AID 743079); also: nearly all actives have a fitted effect of over 20% in size; also: potency is read from the fitted curve at half-maximal effect
[12] = qHTS assay to identify small molecule antagonists of the estrogen receptor alpha (ER-alpha) signaling pathway using the BG1 cell line (AID 743080; calls by dose curve;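 also: BG1 cells stimulated with 17beta-estradiol alongside compound; nearly all actives have a fitted effect of over 25% in size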; also: potency is read from the fitted curve at half-maximal effect)
Method in brief: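 Seeding, 24 h rest, compound transfer from DMSO, 17beta-estradiol addition, 21.5 h incubation, CellTiter-Fluor (30 min, 37 C), then ONE-Glo (30 min, room temperature): this sequence was run on BG1-Luc-4E2 reporter cells.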

[13] = qHTS assay to identify small molecule antagonists of the estrogen receptor alpha (ER-alpha) signaling pathway using the BG1 cell line - cell viability counter screen (AID 743081);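 also: compound given together with 17beta-estradiol as the ER stimulus; series mostly up to about 70 µM; nearly all actives have a fitted effect of over 45% in size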
Aromatase (Homo sapiens) = Aromatase (Homo sapiens) (UniProt P11511); test: qHTS assay to identify aromatase inhibitors (AID 743083); also: series mostly up to about 70 µM; nearly all actives have a fitted effect of over 55% in size
Chain of Aromatase (Homo sapiens) (P11511 whole entry, looked up): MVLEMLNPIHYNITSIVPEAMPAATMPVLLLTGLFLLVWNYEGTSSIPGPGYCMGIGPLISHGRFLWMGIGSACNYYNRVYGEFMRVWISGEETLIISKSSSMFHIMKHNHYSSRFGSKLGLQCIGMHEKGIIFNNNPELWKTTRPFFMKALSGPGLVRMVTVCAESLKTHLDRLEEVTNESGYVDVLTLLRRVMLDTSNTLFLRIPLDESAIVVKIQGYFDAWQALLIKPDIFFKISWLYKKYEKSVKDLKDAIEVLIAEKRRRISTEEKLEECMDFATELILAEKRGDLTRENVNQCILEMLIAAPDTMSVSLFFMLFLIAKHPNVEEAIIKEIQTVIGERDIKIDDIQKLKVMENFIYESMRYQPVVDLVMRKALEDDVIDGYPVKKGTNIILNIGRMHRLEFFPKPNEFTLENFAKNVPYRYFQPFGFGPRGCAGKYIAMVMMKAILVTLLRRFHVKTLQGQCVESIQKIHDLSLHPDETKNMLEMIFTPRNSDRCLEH

[14] = qHTS assay to identify small molecule antagonists of the androgen receptor (AR) signaling pathway using the MDA cell line - cell viability counter screen (AID 743041; also: nearly all actives have a fitted effect of over 45% in size)
Method in brief: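 Cytotoxicity counter screen: MDA-kb2 AR-luc cells, compound + R1881, 16 h, 37C, 0% CO2; CellTiter-Fluor added at 15.5 h, fluorescence read after 30 min.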

[15] = qHTS assay to identify small molecule antagonists of the thyroid receptor (TR) signaling pathway - cell viability counter screen (AID 743064); also: nearly all actives have a fitted effect of over 50% in size
Method in brief: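 Rat GH3 pituitary tumor cells stably expressing two TR response elements driving luciferase were plated, rested 4 h, then dosed with library compounds and T3 (1 nM final). After 23.5 h at 37 °C, CellTiter-Fluor was added for 30 min and fluorescence recorded.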

[16] = target: Androgen receptor (Homo sapiens) (UniProt P10275); test: qHTS assay to identify small molecule antagonists of the androgen receptor (AR) signaling pathway (AID 743035; active = well fitted inhibition curve with a large enough effect in the signal ratio in the repeat runs, not every such curve was filed as active; the % refers to the signal ratio)
Chain of Androgen receptor (Homo sapiens) (P10275 whole entry, looked up): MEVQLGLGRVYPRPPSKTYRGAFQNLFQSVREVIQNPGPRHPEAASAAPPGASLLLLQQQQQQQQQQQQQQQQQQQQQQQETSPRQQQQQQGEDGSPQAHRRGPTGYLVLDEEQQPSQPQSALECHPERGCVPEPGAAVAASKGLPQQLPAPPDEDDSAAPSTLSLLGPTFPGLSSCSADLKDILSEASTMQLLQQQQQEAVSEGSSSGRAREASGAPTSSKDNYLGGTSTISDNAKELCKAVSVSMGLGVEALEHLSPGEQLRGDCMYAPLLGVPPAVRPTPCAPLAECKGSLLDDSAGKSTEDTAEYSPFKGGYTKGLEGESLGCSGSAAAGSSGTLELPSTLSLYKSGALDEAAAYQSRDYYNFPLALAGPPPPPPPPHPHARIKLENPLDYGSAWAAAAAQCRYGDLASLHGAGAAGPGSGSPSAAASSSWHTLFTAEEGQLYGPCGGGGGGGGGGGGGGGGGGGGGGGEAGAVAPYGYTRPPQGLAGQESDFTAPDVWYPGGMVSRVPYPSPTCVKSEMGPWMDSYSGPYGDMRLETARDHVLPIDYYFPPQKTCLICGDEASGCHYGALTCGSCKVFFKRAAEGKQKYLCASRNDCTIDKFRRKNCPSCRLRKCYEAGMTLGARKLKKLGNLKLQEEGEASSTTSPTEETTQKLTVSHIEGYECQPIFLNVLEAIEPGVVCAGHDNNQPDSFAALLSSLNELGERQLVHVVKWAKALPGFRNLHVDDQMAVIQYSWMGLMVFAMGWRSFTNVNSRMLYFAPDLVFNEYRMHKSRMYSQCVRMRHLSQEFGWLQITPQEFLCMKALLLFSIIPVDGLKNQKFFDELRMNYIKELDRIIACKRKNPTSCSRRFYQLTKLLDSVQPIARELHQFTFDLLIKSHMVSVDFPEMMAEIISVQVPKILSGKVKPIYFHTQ
Method in brief: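 AR-bla HEK293 reporter cells; 4 h settle at 37C/5% CO2; compound + R1881 agonist, 16 h at 37C; LiveBLAzer B/G FRET substrate 2 h RT; fluorescence intensity read. qHTS format.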

[17] = target: Androgen receptor (Homo sapiens) (UniProt P10275); test: qHTS assay to identify small molecule agonists of the androgen receptor (AR) signaling pathway (AID 743036; active = well fitted activation curve with a large enough effect in the signal ratio in the repeat runs, with a control signal flat, not every such curve was filed as active; the % refers to the signal ratio)
Method in brief: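 Quantitative HTS of the Tox21 10K library in HEK293 cells bearing a stably integrated UAS-controlled beta-lactamase reporter. Compound exposure lasted 16 h at 37C. Reporter activity was detected by FRET substrate fluorescence after 2 h at room temperature.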

[18] = target: Androgen receptor (Homo sapiens) (UniProt P10275); test: qHTS assay to identify small molecule agonists of the androgen receptor (AR) signaling pathway using the MDA cell line (AID 743040; also: nearly all actives have a fitted effect of over 20% in size)
Method in brief: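 Luciferase read-out, ONE-Glo, 30 min RT. Cells: MDA-kb2 AR-luc, MMTV promoter with AR and GR response elements. Compound exposure 16 h, 37C, 0% CO2, after 5 h pre-incubation. qHTS agonist mode.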

[19] = target: Androgen receptor (Homo sapiens) (UniProt P10275); test: qHTS assay to identify small molecule antagonists of the androgen receptor (AR) signaling pathway using the MDA cell line (AID 743042; also: nearly all actives have a fitted effect of over 55% in size)
Method in brief: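 MDA-kb2 breast carcinoma cells carrying MMTV-luciferase (AR/GR responsive) were co-treated with compounds and the agonist R1881 for 16 h at 37C. Inhibition read as ONE-Glo luminescence; CellTiter-Fluor fluorescence measured in parallel for cytotoxicity.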

Row | SMILES | outcome [1] | Potency [2] | Potency [3] | Potency [4] | outcome [5] | Potency [6] | Potency [7] | outcome [8] | Potency [9] | Potency [10] | Potency [11] | Potency [12] | outcome [13] | Potency (Aromatase (Homo sapiens)) | outcome [14] | Potency [15] | outcome [16] | outcome [17] | outcome [18] | outcome [19]
1 | CC(O)CCCCn1c(=O)c2c(ncn2C)n(C)c1=O (centres undefined) | inactive | inactive | inactive | inactive | inactive | inactive | inactive | inactive | inactive | inactive | inactive | inactive | inactive | inactive | – | – | – | – | – | –
2 | Cc1cc(N)no1 | inactive | inactive | inactive | inactive | – | inactive | inactive | – | inactive | – | – | – | inactive | – | inactive | inactive | – | – | – | –
3 | C[C@@H]1CC[C@@]2(OC1)O[C@H]1C[C@H]3[C@@H]4CC[C@H]5C[C@@H](O)CC[C@]5(C)[C@H]4CC(=O)[C@]3(C)[C@H]1[C@@H]2C | inactive | inactive | inactive | inactive | inactive | inactive | inactive | inactive | inactive | inactive | inactive | inactive | inactive | inactive | – | inactive | – | – | – | –
4 | N=C(N)N | inactive | inactive | inactive | inactive | inactive | – | – | – | inactive | – | – | – | inactive | inactive | – | inactive | – | – | – | –
5 | C=CCCCCCCCCCCCCCC | inactive | inactive | inactive | inactive | inactive | inactive | inactive | inactive | inactive | inactive | inactive | inactive | inactive | inactive | – | inactive | – | – | – | –
6 | CCCCC(CC)CCC(CC(C)C)OS(=O)(=O)O (centres undefined) | inactive | inactive | inactive | inactive | inactive | – | – | inactive | inactive | inactive | 8.41 µM (active) and inactive | inactive | inactive | inactive | – | inactive | – | – | – | –
7 | O=C(CCBr)N1CCN(C(=O)CCBr)CC1 | inactive | inactive | inactive | inactive | inactive | inactive | inactive | inactive | inactive | inactive | inactive | inactive | inactive | inactive | inactive | – | – | – | – | –
8 | CC(C)(O)c1ccc(C(C)(C)O)cc1 | inactive | inactive | inactive | inactive | inactive | inactive | inactive | inactive | inactive | inactive | inactive | inactive | inactive | inactive | inactive | – | – | – | – | –
9 | CCCCc1ccc(Cl)cc1 | inactive | inactive | inactive | inactive | inactive | – | – | inactive | inactive | inactive | inactive | inactive | inactive | inactive | inactive | – | – | – | – | –
10 | COc1cc(OC)cc(OC)c1 | inactive | inactive | inactive | inactive | – | inactive | inactive | inactive | inactive | inactive | inactive | inactive | inactive | inactive | inactive | – | inactive | inactive | inactive | inactive
11 | NCC1CCC(C(=O)Oc2ccc(CCC(=O)O)cc2)CC1 (centres undefined) | inactive | inactive | inactive | inactive | inactive | inactive | inactive | inactive | inactive | inactive | – | 26.6 µM (active) | inactive | – | inactive | – | – | – | – | –
12 | N=C(N)S(=O)O | inactive | inactive | inactive | inactive | inactive | inactive | inactive | inactive | inactive | inactive | inactive | inactive | inactive | inactive | inactive | – | – | – | – | –
13 | COc1cc(C(=O)NC2CCCNC2)cc(OC)c1OC (centres undefined) | inactive | inactive | inactive | inactive | inactive | inactive | inactive | – | inactive | – | – | – | – | inactive | inactive | – | – | – | – | –
14 | CN(C)CCc1c[nH]c2ccc(C[C@H]3COC(=O)N3)cc12 | inactive | inactive | inactive | inactive | inactive | inactive | inactive | inactive | – | inactive | inactive | inactive | inactive | inactive | – | inactive | – | – | – | –
15 | CC(C)(Sc1cc(C(C)(C)C)c(O)c(C(C)(C)C)c1)Sc1cc(C(C)(C)C)c(O)c(C(C)(C)C)c1 | inactive | inactive | inactive | inactive | inactive | inactive | inactive | – | inactive | – | – | – | inactive | inactive | – | inactive | – | – | – | –
16 | O=CN1CCCCC1 | inactive | inactive | inactive | inactive | inactive | – | – | inactive | inactive | inactive | inactive | inactive | inactive | inactive | inactive | – | – | – | – | –
17 | Cc1cc(C)c(C)c(C)c1 | inactive | inactive | inactive | inactive | inactive | inactive | inactive | inactive | inactive | inactive | inactive | inactive | inactive | inactive | – | – | – | – | – | –
18 | CCN(CC)CC | inactive | inactive | inactive | inactive | inactive | inactive | inactive | inactive | inactive | inactive | inactive | inactive | inactive | inactive | – | inactive | – | – | – | –
19 | O=C(O)/C=C(\CC(=O)O)C(=O)O | inactive | inactive | inactive | inactive | – | inactive | inactive | inactive | inactive | inactive | – | inactive | inactive | inactive | inactive | inactive | – | – | – | –
20 | CC(C)(C)c1ccc(N)cc1 | inactive | inactive | inactive | inactive | inactive | inactive | inactive | inactive | inactive | inactive | – | inactive | inactive | inactive | inactive | – | – | – | – | –
21 | N#CC1(N)CCCCC1 | inactive | inactive | inactive | inactive | – | inactive | inactive | – | inactive | inactive | inactive | inactive | inactive | inactive | inactive | inactive | – | – | – | –
22 | CCCCCCCCOCCC#N | inactive | inactive | inactive | inactive | – | inactive | inactive | – | inactive | – | – | – | inactive | – | inactive | inactive | – | – | – | –
23 | Cc1cc(C)c(N)c(Cl)c1 | inactive | inactive | inactive | inactive | inactive | inactive | inactive | inactive | inactive | inactive | inactive | inactive | inactive | inactive | inactive | – | – | – | – | –
